Molecules are shown by their SMILES. The whole screen tested about 63,000 compounds, of which about 1,100 (1.7%) were called active. Only a selection was taken, and actives are over-represented in it overall. Measured potencies and affinities stand elsewhere. Values without a mark were called inactive. Cut-off read from the data, not from the text of the source: active = cytotoxicity above about 50%; inactive = the rest.

This assay in a line: HPDE-C7 pancreatic duct cell viability loss – fluorescence, HTS (AID 430).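 Note: cells exposed to compound for 48 hours before viability readout; 0% = vehicle and 100% = reference cytotoxic drug.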 The settings on record: HPDE-C7 pancreatic duct cells viability, at 10 µM, stronger effect = higher value.
As for `N#Cc1cc2sc3nnc(-c4ccncc4)n3c2cc1C#N`, the cytotoxicity was -14.9%. To `COc1ccc(NC(=O)c2ocnc2C)cc1OC` belongs -32.7%; to `Cc1cc2cc(CN(Cc3ccco3)C(=O)C3CCCCC3)c(=O)[nH]c2cc1C`, -2%; to `CC(OC1=CC(=O)CCC1)C(=O)c1ccccc1` (centres undefined), -4.7%. For the compound `CC(=O)Nc1ccc(S(=O)(=O)c2ccc(N)cc2)cc1`, the cytotoxicity is -11%. As for `Cc1ccc(Cl)cc1N1CCN(C(=O)c2cn(C)c(=O)c3c2c2ccccc2n3C)CC1`, the figure is 93.1% (active); as for `Cc1c(N=Cc2cc3c(cc2Cl)OCO3)c(=O)n(-c2ccccc2)n1C`, -3.1%.

Consider `O=S(=O)(NCCc1ccccn1)c1cccs1`, for which the cytotoxicity was -28.8%. To `CCN1C(=O)c2cccc3c(NC(=O)c4cccc(N5C(=O)CCC5=O)c4)ccc1c23` belongs -19.8%; to `C=CCOC(=O)c1[nH]c2c(c1C)C(=O)CC(c1cc(OC)c(OC)c(OC)c1)C2` (centres undefined), -23.8%.

For `COc1cccc(NC(=O)C2CCCN2C(=O)Nc2cccc(F)c2)c1` (centres undefined), the cytotoxicity is 9.8%.

`O=C(O)c1ccc(NC(=O)C2CC=CCC2C(=O)O)cc1` (centres undefined): the cytotoxicity was -3.4%. As for `Cc1csc2ncc(C(=O)NCc3ccc4c(c3)OCO4)c(=O)n12`, the figure is 67.4% (active); as for `Cc1ccc(NC(=O)CSc2nnc(CNC(=O)c3c(F)cccc3Cl)o2)cc1`, -9.7%. To `C=CCn1c(SCC(=O)N2CCN(C(=O)c3ccco3)CC2)nc2sc(CC)cc2c1=O` belongs -4.1%; to `O=S(=O)(Nc1nc2ccccc2nc1NCc1ccco1)c1ccc(Cl)cc1`, 18.1%; to `COc1cccc(C2=NOC(C(=O)NC(C)(C)C)C2)c1` (centres undefined), -11.2%. As for `O=C(Nc1ccc(S(=O)(=O)NCCc2ccccc2)cc1)c1ccc(Br)o1`, the figure is 12%; as for `CC(=O)c1sc(NC(=O)c2ccco2)nc1-c1ccccc1`, -1%; as for `COC(=O)C1=C(N)Oc2cc(C)oc(=O)c2C1c1ccncc1` (centres undefined), 0.6%. As to `O=S(=O)(c1ccc(S(=O)(=O)N2CCCC2)cc1)N1CCCCCC1`, the cytotoxicity is -7.3%. As for `O=C(Nc1nc(-c2cc3ccccc3oc2=O)cs1)c1ccco1`, the figure is 85% (active); as for `COc1cccc(-c2nnc(NC(=O)c3ccc(S(=O)(=O)N(CC(C)C)CC(C)C)cc3)o2)c1`, 51.2% (active); as for `CCNC(=O)N1c2ccc(OC)cc2C(C)=CC1(C)C`, 3.2%. `O=S(=O)(c1ccc(Oc2ccc(-c3nnco3)cc2)nc1)N1CCC(Cc2ccccc2)CC1`: the cytotoxicity is 62.7% (active). On to `CCOc1ccccc1NC(=O)CN(c1nccs1)S(=O)(=O)c1ccc(N)cc1`, for which the cytotoxicity was -20.7%.

With `Cc1ccc2c(COn3nnc4ccc(S(=O)(=O)N(C)C)cc43)cc(=O)oc2c1C`, the cytotoxicity is -2.2%. On to `Cc1noc(C)c1COC(=O)CCN1c2ccccc2Sc2ccccc21`, for which the cytotoxicity is -8%.

`CSc1nc(C2CC2)cc(-c2cccs2)c1C#N`: the cytotoxicity is 63.4% (active). To `CS(=O)(=O)N1CCc2cc(C(=O)O)ccc21` belongs -2.9%; to `CC(C)CCN1C(=O)CCC1(C)C(=O)NC1CCCCCC1` (centres undefined), -16.5%; to `CC(=O)Nc1ccc(S(=O)(=O)NCC2CCC(C(=O)N3CCCCCC3)CC2)cc1` (centres undefined), -6.2%.

In the case of `Cc1cc(C)cc(OCC(=O)Nc2ccc(N3CCN(S(C)(=O)=O)CC3)cc2)c1`, the cytotoxicity was -17.3%.

Take `COc1cc(C(=O)Nc2ccccn2)cc(OC)c1OC`: the cytotoxicity was 5.4%. For the compound `CCc1ccc(-c2nc(CN3CCCC(C(=O)NCCc4ccc(OC)c(OC)c4)C3)c(C)o2)cc1` (centres undefined), the cytotoxicity is 7%. `COc1cc(S(=O)(=O)N2CCC(N3CCCCC3)CC2)ccc1-n1cnnn1`: the cytotoxicity was 9.2%. `Cc1cc(O)c(-c2n[nH]c3c2C(c2cccc(O)c2)N(Cc2cccnc2)C3=O)cc1Cl` (centres undefined): the cytotoxicity is 8%. Turning to `CCC(Sc1nccn1C)C(=O)Nc1cccc2ccccc12` (centres undefined), the cytotoxicity is -6.2%. To `CC(=O)N1CCc2cc(S(=O)(=O)NC(CC(C)C)C(=O)Nc3cc(C)ccn3)ccc21` (centres undefined) belongs -6.7%; to `CCc1c(O)nc(SCC(=O)Nc2ccccc2)n(-c2ccccc2)c1=O`, 23%. In the case of `COCCn1c(SCC(=O)Nc2cccc(C)c2)nnc1C(C)C`, the cytotoxicity was 1%. For `COc1ccc(C2C(C#N)=C(N)Oc3cc(O)ccc32)cc1OC` (centres undefined), the cytotoxicity is -6.7%. To `Fc1cccc(C2CC(c3cccc(Br)c3)Nc3nnnn32)c1` (centres undefined) belongs -20.3%.

For the compound `CN(C(=O)c1cccc(C#N)c1)c1nnc(-c2ccccn2)s1`, the cytotoxicity was -2%. To `CCc1ccc(S(=O)(=O)NCc2csc(-c3cccnc3)n2)s1` belongs -5%.

Consider `COc1cc(NC(=O)c2ccc(COc3ccccc3Br)o2)cc(OC)c1OC`, for which the cytotoxicity is 56.6% (active). With `CCOC(=O)c1[nH]c(C)c(C(=O)Nc2ccc(Cl)cc2)c1C`, the cytotoxicity is -8.4%.

Regarding `COc1ccc(C(=O)OCCN2C(=O)c3ccccc3C2=O)cc1`, the cytotoxicity is -2.8%.

On to `COc1ccc(C(=O)Oc2c(CN3CCOCC3)cc(Cl)c3cccnc23)cc1OC`, for which the cytotoxicity was 7.4%. Turning to `CCOc1ccc(-c2noc(-c3cccnc3)n2)cc1OC`, the cytotoxicity was 0.1%. As for `COC(=O)c1[nH]c2c(c1C)C(=O)CC(c1cccs1)C2` (centres undefined), the figure is 70.9% (active); as for `CCCn1c(C)cc(C(=O)COc2ncnc3sccc23)c1C`, -1.4%; as for `CSCSC1=C(C#N)C(c2ccccc2Cl)C(C(C)=O)=C(C)N1` (centres undefined), 21.5%. To `O=C(CCS(=O)(=O)c1ccc(Br)cc1)N1CCN(c2ccccc2)CC1` belongs -1.2%. For `CCN1C(=O)c2cccc3c(NC(=O)c4ccc5c(c4)OCCO5)ccc1c23`, the cytotoxicity was 84.7% (active).

On to `OCCN1CCN(C(c2cccs2)c2ccc3cccnc3c2O)CC1` (centres undefined), for which the cytotoxicity was 79.3% (active). Regarding `CCOc1cccc(/C(O)=C2/C(=O)C(=O)N(CCOC)C2c2ccc(C)o2)c1` (centres undefined), the cytotoxicity was -8%.

Turning to `CCCCn1c(NC(=O)c2ccccc2Cl)c(C#N)c2nc3ccccc3nc21`, the cytotoxicity was 61.7% (active). For the compound `Cc1c(/C=N/n2cnnc2)c2ccccc2n1CCOc1ccccc1`, the cytotoxicity is 67.6% (active). As for `Clc1ccc2nc(NC3=NCN(CCN4CCOCC4)CN3)nc(-c3ccccc3)c2c1`, the figure is -2.9%; as for `Cc1cc(SCNC(=O)c2ccccc2)ncn1`, -13%. Consider `Cc1cc(NC(=O)c2ccccc2-c2ccccc2C(=O)O)no1`, for which the cytotoxicity is 5.8%. As for `O=C(Cc1ccccc1)N1CCCC1c1ccccc1` (centres undefined), the figure is -22.3%; as for `COc1cc(-c2nnc(COc3ccc4ccccc4c3)o2)cc(OC)c1OC`, 34.6%. To `COc1cc(CO)cc(Br)c1OCC(=O)O` belongs -22.6%; to `Cc1cc(C)c2nc(N3CCCN(C(=O)c4ccco4)CC3)c(C#N)cc2c1`, 57.4% (active).

As for `CCc1nnc(NC(=O)CSc2nc(C)c3c(c2C#N)CCCC3)s1`, the cytotoxicity was 76.3% (active).

Regarding `O=C(Oc1ccc(Cl)c2cccnc12)N1CCOCC1`, the cytotoxicity was 10.3%.

As to `COc1ccccc1N1CCN(C(=O)c2ccc(CS(=O)(=O)c3ccccc3OC)o2)CC1`, the cytotoxicity is -8.2%. On to `CCc1nc(Nc2ccncc2)c2oc3ccccc3c2n1`, for which the cytotoxicity was 67.4% (active). As for `CN1Cc2cc(C(=O)c3cc(Cl)cc(CSc4ncccn4)c3O)cnc2NC1=O`, the figure is 68.2% (active); as for `Cn1c(=O)c(=O)n(C)c2cc(S(=O)(=O)N3CCCCC3)ccc21`, 2%; as for `CCOC(=O)N1CCN(Cc2nc3c(c(=O)[nH]c(=O)n3C)n2Cc2cc(C)ccc2C)CC1`, -12.2%.

Consider `Nc1nc(CSc2ncn(-c3ccccc3)n2)cs1`, for which the cytotoxicity was 15.3%.

Take `Cc1cc(NC(=O)C(C)(C)C)no1`: the cytotoxicity was -22.1%. To `COc1cc2c(=O)n(-c3ccc(C)cc3)c(=O)n(CC(=O)c3ccc4c(c3)OCO4)c2cc1OC` belongs 6.8%; to `Cc1c(C(=O)OCC2CCCO2)[nH]c2c1C(=O)CC(c1ccco1)C2` (centres undefined), 62.4% (active); to `O=C(c1ccccc1F)N1CCN(c2cccc(C(F)(F)F)c2)CC1`, -5%. Turning to `COc1ccccc1-c1cc(C(F)(F)F)nc(S(=O)(=O)CCCC(=O)NC(C)C)n1`, the cytotoxicity was 28%. As for `Cc1ncoc1C(=O)Nc1ccc(Oc2ccccc2)cc1`, the figure is -20.9%. To `CCC(=O)Nc1nc2c(OC)ccc(C)c2s1` belongs 4%.

Regarding `COCCOC(=O)c1[nH]c2c(c1C)C(=O)CC(c1ccc(F)cc1)C2` (centres undefined), the cytotoxicity was 4.9%. As for `CCOC(=O)c1[nH]c(C)c(C(=O)NC(C)CC)c1C` (centres undefined), the figure is 1.4%; as for `C=CCn1c(SCC(=O)NCc2ccco2)nc2sc3c(c2c1=O)CCCCC3`, 2.9%; as for `Cc1ccc(S(=O)(=O)N2CCC(C(=O)Nc3nnc(COc4ccccc4)s3)CC2)cc1`, -3.6%. As for `Cn1c(C(=O)N2CCN(c3ccccc3F)CC2)cc2c(=O)n(C)c3ccccc3c21`, the figure is 5.3%.

`CCN(CC)S(=O)(=O)c1ccc(Nc2cc(C)nc3ncnn23)cc1`: the cytotoxicity is -2.7%.

Consider `Cc1cc(=O)[nH]c(SCc2cc(=O)n3nc(C)sc3n2)n1`, for which the cytotoxicity is 2.5%.

Take `CCCn1cc(S(=O)(=O)CC(=O)Nc2ccc(OCC)cc2)c2ccccc21`: the cytotoxicity is -9.9%.

Take `CCOC(=O)C(C)Oc1cccc2c(=O)n(CC(=O)NCc3ccc4c(c3)OCO4)ccc12` (centres undefined): the cytotoxicity is 53% (active). Consider `COc1cccc2c1nc(C)c1cc(C)oc12`, for which the cytotoxicity is -6.1%. To `CC1=C(C(=O)OCC2CCCO2)C(c2cccc(O)c2)NC(=O)N1` (centres undefined) belongs -6.4%; to `CCn1c(C(O)c2ccccc2)nc2ccccc21` (centres undefined), -4.3%; to `O=C1c2ccccc2C(=O)N1CC#CCN1CCN(C2CCCCC2)CC1`, 2.6%. As for `c1cncc(Nc2nc(-c3ccncc3)cs2)c1`, the cytotoxicity is -3.1%. As to `Cc1cc(C)n(-c2nnc(C)n2/N=C/c2ccccc2OCc2ccccc2Cl)n1`, the cytotoxicity was 34.5%. As to `COc1ccc(-c2cc(O)cc(O)c2)cc1`, the cytotoxicity is -7.5%. To `Cc1ccc(S(=O)(=O)N2CCN(C(=O)COC(=O)COc3ccccc3)CC2)cc1` belongs 7.4%; to `CN(C)c1ccc(CNC(=O)C2CCN(S(=O)(=O)c3ccc4c(c3)CCC(=O)N4)CC2)cc1`, 3.1%.

These data come from PubChem BioAssay AID430 (Sanford-Burnham Center for Chemical Genomics, 2006).
